Measured values as given in article PMC4336329 (PLoS ONE, 2015).
Hit rate of the full screen: of about 310,000 compounds, about 14,000 (4.5%) showed an effect of 50% or more. The effect is printed as a negative number. The list comes from a sample in which strong results are over-represented; it also holds similar structures and randomly drawn compounds.

These compounds were tested against human ether-à-go-go-related gene (hERG) potassium channel (human, UniProt Q12809) (assay: primary screen, population patch clamp on CHO cells stably expressing hERG; higher = less effect of the substance).
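Note: peak tail current of the secondary pulse compared with the same well before compound.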

human ether-à-go-go-related gene (hERG) potassium channel, sequence (Q12809 whole entry, looked up): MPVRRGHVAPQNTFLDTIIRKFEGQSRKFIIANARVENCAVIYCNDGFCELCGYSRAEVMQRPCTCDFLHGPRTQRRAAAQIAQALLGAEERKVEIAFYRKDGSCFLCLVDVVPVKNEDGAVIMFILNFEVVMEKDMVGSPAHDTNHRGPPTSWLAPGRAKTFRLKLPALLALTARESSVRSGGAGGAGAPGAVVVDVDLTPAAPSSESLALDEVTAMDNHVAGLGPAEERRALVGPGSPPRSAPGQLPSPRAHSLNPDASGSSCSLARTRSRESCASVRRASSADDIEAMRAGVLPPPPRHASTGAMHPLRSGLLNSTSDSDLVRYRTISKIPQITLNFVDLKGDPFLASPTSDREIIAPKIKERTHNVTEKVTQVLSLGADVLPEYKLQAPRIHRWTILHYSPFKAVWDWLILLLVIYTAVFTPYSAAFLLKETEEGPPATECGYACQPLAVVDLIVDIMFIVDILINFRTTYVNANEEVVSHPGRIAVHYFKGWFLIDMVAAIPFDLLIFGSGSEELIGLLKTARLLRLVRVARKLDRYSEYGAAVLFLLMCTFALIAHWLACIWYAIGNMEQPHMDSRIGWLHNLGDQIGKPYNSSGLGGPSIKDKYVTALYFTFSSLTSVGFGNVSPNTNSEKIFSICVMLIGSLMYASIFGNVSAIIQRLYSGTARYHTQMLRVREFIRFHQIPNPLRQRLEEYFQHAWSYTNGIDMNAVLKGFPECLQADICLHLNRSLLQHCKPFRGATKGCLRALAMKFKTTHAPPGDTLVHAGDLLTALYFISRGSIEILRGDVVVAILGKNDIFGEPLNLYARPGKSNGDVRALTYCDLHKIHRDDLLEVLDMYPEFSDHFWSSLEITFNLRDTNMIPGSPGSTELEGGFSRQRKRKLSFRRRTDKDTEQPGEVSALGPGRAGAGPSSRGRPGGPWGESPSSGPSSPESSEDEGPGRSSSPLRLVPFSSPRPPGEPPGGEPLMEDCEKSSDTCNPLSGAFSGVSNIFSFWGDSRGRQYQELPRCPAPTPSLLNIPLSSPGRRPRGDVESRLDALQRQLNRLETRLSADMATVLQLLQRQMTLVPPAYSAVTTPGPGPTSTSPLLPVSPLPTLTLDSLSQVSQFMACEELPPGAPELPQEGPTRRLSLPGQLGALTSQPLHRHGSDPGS

Compound | hERG current change (%, negative = inhibition) at 10uM [%]
CN(CCCNC(=O)CCC(=O)N1CCOc2ccccc21)Cc1ccccc1 | -30.7
COC(=O)CCCC1=CC2=CC(=O)C(C)(OC(=O)c3cccs3)C(=O)C2=CN1Cc1ccc2c(c1)OCO2 (stereo not shown) | -7.74
Cc1ccc(-c2nnc(N3CCCCC3)c3ccccc23)cc1 | -11.2
Cc1cc(C)n2nc(C(=O)OCC(=O)N3C(C)CCCC3C)nc2n1 (stereo not shown) | 21.5
O=C(C1=C[C@@H](c2ccc3c(c2)OCO3)C[C@@H](OCCCCO)O1)N1CCOCC1 | 7.64
COc1ccc(CCN2C(=O)C(C)=C(C)C2=O)cc1OC | 11.7
O=C(CN1Cc2ccccc2C1=O)Nc1ccc2c(c1)OCCO2 | 3.26
COCCNc1oc(-c2ccco2)nc1S(=O)(=O)c1ccccc1 | 2.69
O=C(Cc1cccc2ccccc12)NC(NC(=S)Nc1ccccc1Cl)C(Cl)(Cl)Cl (stereo not shown) | 11.7
Cc1cc(C)n2cc(CSc3ccccn3)nc2n1 | 13.6
CCn1c(NCc2ccco2)nc2c1c(=O)n(C)c(=O)n2C | -10.7
O=C(NC1CC2CCCC(C1)N2Cc1cccs1)N1CCOCC1 (stereo not shown) | -6.2
O=C(c1cc(COc2ccc(F)cc2Cl)on1)N(Cc1ccncc1)CC1CCCO1 (stereo not shown) | -60.7
CCOC(=O)c1ccc(NC(=O)CN2CCN(c3ccccc3)CC2)cc1 | 5.34
O=C(O)/C=C\C(=O)N1CCc2ccccc21 | 27.9
O=c1nc2ccccc2c(NS(=O)(=O)c2ccccc2)n1-c1ccccc1 | 2.7
CCOC(=O)c1c(NC(C)=O)sc2c(OC)c(Br)ccc12 | 2.16
Cc1c(O)ccc2cc(S(=O)(=O)c3ccccc3)c(=O)oc12 | 13.8
Cc1nnc(-c2cnn(-c3ccccc3)c2N)n1Cc1cccc(C(F)(F)F)c1 | -18.8
Cn1c(=O)n(CC(=O)N2CCOCC2)c2ccccc21 | 3.76
COc1ccc(C(CC(=O)Nc2cc([N+](=O)[O-])ccc2OC)c2ccccc2)cc1 (stereo not shown) | 8.82
COc1ccc2c(c1)c1c3n2CCN(C)C3=NCC1.Cl | -67.7

Compound | hERG current change (%, negative = inhibition) at 10uM [%]
Cc1ccc2c(c1)c(=O)c1c3n2CCN(CC2CO2)C3CC1 (stereo not shown) | 4.27
C/C(CC(=O)Nc1cc(Cl)ccc1Cl)=N\NC(=O)c1ccco1 | -6.6
CSc1nnc(NC(=O)CCc2ccccc2)s1 | -6.33
O=c1cc(CSc2nnc(-c3cccnc3)n2-c2ccccc2F)nc2sccn12 | -4.15
Cc1ccc(/C=C/C(=O)OCC(=O)NCCN2C(=O)CSC2=O)cc1 | -17.9
CN(c1ccccc1)c1nc(-n2ccnc2)nc(-n2ccnc2)n1 | -67.7
Cn1c(SCC(=O)N2CCN(c3ccccc3)CC2)nnc1-c1ccccc1 | -11.2
OCC1(Cc2ccc(Cl)cc2)CCN(CCCc2ccccc2)CC1 | -83.9
CCCCSc1nc(CCC)cc(=O)[nH]1 | -7.39
COc1ccc(Nc2nc(N)nc(CN3CCOCC3)n2)cc1 | -5.46
O=C1CCN(S(=O)(=O)c2cc(C(F)(F)F)ccc2Cl)CC1 | -1.34
Cc1ccc(C(=O)NCCN2C3=NC[C@@H](Cc4ccccc4)N3C[C@H]2Cc2ccc(O)cc2)cc1Br | -71.1
COc1ccccc1N1CC(C(=O)OCc2nc(N)nc(Nc3ccccc3)n2)CC1=O (stereo not shown) | -15.8
Cc1ccc(C(=O)Nc2ccccc2SCC2CSc3nc4ccccc4c(=O)n32)cc1 (stereo not shown) | -68.4
Cn1sc(NC(=O)c2ccc(Cl)cc2)nc1=O | 7.93
COc1ccnc2c1c(=O)n(Cc1ccc(F)cc1)c(=O)n2C | -6.22
CCN1CCN(c2nc(Nc3ccc(C)c(C)c3)nc(N)c2[N+](=O)[O-])CC1 | -75
Cc1nn(C(C)C)c(C)c1[C@@H]1C[C@H]2CN(Cc3cccc(Cl)c3)C(=O)[C@]23CCCN13 | -29.2
CCN(CC(=O)NCc1ccc(F)cc1)Cc1nc2cc(Cl)ccc2c(=O)[nH]1 | -72.6
CN1CCN(C(=O)c2ccc(C3SCC(=O)N3Cc3ccco3)cc2)CC1 (stereo not shown) | 6.13
O=C1OC(c2ccccc2)=C/C1=C/N1CCOCC1 | 2.28
O=C(Nc1cccc(-c2ccc(N3CCCCC3)nn2)c1)C(F)(F)F | -8.5

Compound | hERG current change (%, negative = inhibition) at 10uM [%]
O=C1CCCc2c1nc(-c1ccco1)n2O | 12.1
CCCn1cnc2cc(NCc3cccs3)ccc21 | -10.9
CC(=O)Oc1ccc(/C=C2/SC(=S)N(Cc3ccccc3)C2=O)cc1 | 10.2
CC1CN(CCOc2ccc(Cl)cc2Cl)CC(C)O1.O=C(O)C(=O)O (stereo not shown) | -24.6
O=C(CCc1nc(-c2ccccc2F)no1)NCCN1CCN(Cc2ccccc2)CC1 | -43.2
CN(C)CC(O)COc1ccc(C(C)(C)c2ccc(OCC(O)CN(C)C)cc2)cc1.Cl (stereo not shown) | 12.5
Cc1ccc(OCC(O)CN2CCN(Cc3ccc4c(c3)OCO4)CC2)cc1C.Cl (stereo not shown) | -61.1
O=C(Cc1ccccc1)Nc1cccc(N2C(=O)C=CC2=O)c1 | -4.45
CN(C)CCCN(C(=O)c1ccc(S(=O)(=O)N2CCCCCC2)cc1)c1nc2c(F)cccc2s1.Cl | -66.2
CSc1nc(C)cc(C)c1S(=O)(=O)c1ccccc1C | 7.41
Cc1ccc(C(=O)NC(C)c2ccccc2)cc1Br (stereo not shown) | -11.8
CCOc1ccc(/C(CCC(=O)O)=N/NC(=S)NC(C)C)cc1 | 14.1
COc1ccccc1-c1nnc2sc(COc3ccccc3)nn12 | -2.14
COc1cc(OC)c(OC)cc1CN1CCN(Cc2ccc(C(F)(F)F)cc2)CC1 | -42.3
CCc1c(C)c2cc(Cl)c(O)c(CN(CC)CC)c2oc1=O | 0.288
CCCCc1cc(O)c(CCCC)c(O)c1 | -34.1
O=C(c1cc(-c2ccc(Cl)cc2)n(-c2ccc(Cl)c(Cl)c2)n1)N1CCOCC1 | -57
O=C(COc1ccc(Br)cc1)N1CCOCC1 | -0.627
COc1ccccc1N1CCN(CC(=O)Nc2ccc(CN3CCCCC3)cc2)CC1.Cl | -11.5
CCOc1ccc(CN2CCCC(CNC(=O)c3ccc(F)cc3)C2)cc1CO (stereo not shown) | -68.1
Cc1ccccc1CCNC(=O)C1CCC(=O)N(Cc2ccc(Cl)cc2)C1 (stereo not shown) | -33.4
O=S(=O)(Nc1ccccn1)c1ccc(Cl)c2ccccc12 | 19.5

Compound | hERG current change (%, negative = inhibition) at 10uM [%]
O=C(NCCN1CCOCC1)c1ccc(NS(=O)(=O)c2cccc([N+](=O)[O-])c2)cc1 | 10.6
C(=C\c1ccccc1)/C=N/N1CCN(Cc2ccccc2)CC1 | 1.45
Cc1ccc(C2CC(c3ccccc3)=NN2c2ccccc2)o1 (stereo not shown) | 4.42
CC(=O)c1cnc2nc(SCc3ccccc3)nn2c1C | 0.852
CC(=O)c1ccc2c(c1)C1C=CCC1C(c1ccncc1)N2 (stereo not shown) | -21
Cc1ccc(OCCCC(=O)Nc2cc(Cl)ccc2-n2cncn2)cc1 | -22.4
C=CCOc1ccccc1CN1CCC(CO)(CCOc2ccccc2)CC1 | -81.9
CCCCCc1c(O)c2ccccc2[nH]c1=O | 7.97
O=[N+]([O-])c1ccc(Cc2nnc(-c3ccccc3Cl)o2)cc1 | -15.5
CCc1nc(N=Nc2c(O)[nH]c3ccccc23)c2c3c(sc2n1)CCC3 | 13.7
Cc1ccc(NC(=O)CSc2nnc(CSc3nc(C)cc(C)n3)n2Cc2ccco2)c(C)c1 | -39.5
COCc1ccc(C(=O)NC2CCCN(Cc3ccccc3F)C2)o1 (stereo not shown) | 11.2
CSCCC(NC(=O)c1ccco1)C(=O)N(C)CC(=O)Nc1c(Cl)cccc1Cl (stereo not shown) | 11.8
CN(C(=S)NC(=O)C1(C)CC1(Cl)Cl)c1ccccc1 (stereo not shown) | 16.7
COc1cc(OC)cc(C(=O)NCCCN2CCN(CCCNC(=O)c3cc(OC)cc(OC)c3)CC2)c1 | -48.8
CC(=O)C(c1ccccc1)C(c1ccccc1)C(C)[N+](=O)[O-] (stereo not shown) | 14.3
Br.CCN1C2=NCCCN2c2cc(C)c(C)cc21 | -23.2
[Cl-].c1ccc(CC[C@@H]2CC[C@@H](CCc3ccccc3)N2)cc1 | -66
O=C(O)c1ccccc1OCCOc1ccccc1 | 3.63
CCCc1nn2c(=O)cc(CSCC(=O)Nc3ccc(F)cc3)nc2s1 | -1.51
O=C(CN(c1ccccc1)S(=O)(=O)c1ccccc1)N1CCN(Cc2ccc3c(c2)OCO3)CC1 | -33.4
COc1cc(NC(=O)COC(=O)CO/N=C(\C)c2ccc3c(c2)OCO3)cc(OC)c1 | 14.6
